Source: PubChem
Shown are actives, neighbours in structure and some others; about 3.1% of the full set was active somewhere.
15-hLO-2 inh: 15-hLO-2 (ALOX15B) enzyme inhibition | purified 15hLO-2, xylenol orange hydroperoxide absorbance | Potency, µM (titrated, usually from 57.1 µM), most hits filed as inhibitors | 110,000 tested, 0.56% active; further: nearly all actives have a fitted effect of over 60% in size
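Purified human 15hLO-2 (50 nM final) preincubated with compounds 15 min at room temperature in 25 mM Hepes pH 7.5, 0.01% Triton X-100, then 45 uM arachidonic acid added for 90 min; hydroperoxide detected via ferrous/xylenol orange, 573/405 nm absorbance ratio.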
PNC inhibitor: inhibitors of perinucleolar compartment assembly. AID 2417. activity change (PNC), negative = inhibition, % at 10 µM. 140,000 tested, 3.1% active. PC3M PTB-GFP, PNC prevalence imaging, 16 h; active compounds read low;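 active means readout at or below -70, meaning at least 70% loss of cells showing the perinucleolar compartment, a nuclear body marking cancer cells; inconclusive means readout between -30 and a set limit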
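Compounds are pinned in duplicate onto adhered PC3M cells stably expressing GFP-tagged PTB and incubated 16 h at 37 C. Cells are then fixed, nuclei stained with Hoechst, and PNC-positive cells counted.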
12-hLO inh: inhibitors of human 12-lipoxygenase (ALOX12); AID 1452; 150,000 tested, 0.12% active; purified 12-hLO, xylenol orange hydroperoxide absorbance; P18054; Potency, µM (series often up to 57.1 µM), hits mostly inhibitors; further: nearly all actives have a fitted effect of over 55% in size
Target sequence (P18054 whole entry, looked up): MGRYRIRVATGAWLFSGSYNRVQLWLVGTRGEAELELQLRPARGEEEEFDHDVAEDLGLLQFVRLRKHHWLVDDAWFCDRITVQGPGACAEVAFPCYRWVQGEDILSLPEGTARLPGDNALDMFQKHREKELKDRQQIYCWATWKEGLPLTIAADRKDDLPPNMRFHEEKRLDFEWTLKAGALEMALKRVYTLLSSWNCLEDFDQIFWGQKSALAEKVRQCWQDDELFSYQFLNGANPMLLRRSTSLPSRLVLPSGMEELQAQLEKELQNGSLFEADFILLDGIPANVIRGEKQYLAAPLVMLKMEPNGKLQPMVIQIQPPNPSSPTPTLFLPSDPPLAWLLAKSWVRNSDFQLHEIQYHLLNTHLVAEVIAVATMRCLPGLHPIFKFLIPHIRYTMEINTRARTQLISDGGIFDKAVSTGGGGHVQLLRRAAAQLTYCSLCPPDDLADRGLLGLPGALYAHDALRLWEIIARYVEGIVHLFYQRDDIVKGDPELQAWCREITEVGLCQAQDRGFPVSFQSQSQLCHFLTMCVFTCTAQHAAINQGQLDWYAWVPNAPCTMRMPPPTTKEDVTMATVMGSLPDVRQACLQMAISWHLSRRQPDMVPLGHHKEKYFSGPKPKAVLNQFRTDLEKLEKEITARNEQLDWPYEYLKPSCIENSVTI
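Purified human 12hLO (150 nM final) was preincubated with compounds for 15 min at room temperature in 25 mM Hepes pH 7.0, 0.01% Triton X-100, then reacted with 40 uM arachidonic acid for 30 min. Hydroperoxide was detected with ferrous iron/xylenol orange.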
A number is an active result; n = inactive; u = inconclusive; x = no result shown; [ ] = dose if it differs, or a comment. Unless noted, the call rests on the fitted dose curve; in most records, active means well fitted curve in the direction sought with a large enough effect; inconclusive means small, poorly fitted or top-dose-only effect, or another doubt; inactive means no such curve, though single readings can be large; an effect the other way counts as inactive or inconclusive.

SMILES	15-hLO-2 inh	PNC inhibitor	12-hLO inh
Cc1cc(C)c(-c2c(O)c3cccc4c3n(c2=O)CCC4)c(C)c1	x	-100.0	n
CCC(C)(C)n1nnnc1CN1CCC(NC(=O)c2ccccc2C)CC1	x	-100	n
O=C(NC1CCCCC1)C(c1cccs1)N(Cc1cccs1)C(=O)c1ccco1 (centres undefined)	n	n	n
Cn1c(=O)c2c(nc(SCC(=O)OCc3ccccc3)n2C)n(C)c1=O	n	-96	n
Cc1ccccc1NS(=O)(=O)c1ccc(N2CCCC2=O)cc1	n	u	n
O=C(c1cc(-c2ccncc2)nc2ccc(Br)cc12)N1CCN(c2ccccn2)CC1	n	n	n
COc1ccc(NC(=O)/C=C\c2ccc(Cl)cc2)cc1	n	x	n
COc1ccccc1CCn1c(=O)cnc2cncnc21	n	x	x
CCN(CC)S(=O)(=O)c1ccc(N2CCN(CCO)CC2)nc1	x	n	n
CCOc1ccc(S(=O)(=O)N2CCc3ccccc3C2)cc1	n	u	n
CCOC(=O)C1Cc2c([nH]c3ccccc23)CN1 (centres undefined)	n	n	n
CCCc1c(OCC(O)COc2ccc3c(=O)cc(C(=O)O)oc3c2CCC)ccc(C(C)=O)c1O (centres undefined)	n[0.0915 µM]	x	n[0.00818 µM]
COc1ccc(/C(C)=N/N=C(\C)c2ccc(OC)cc2OC)c(OC)c1	x	n	n
CC(C)C[C@@H](CC(=O)N[C@@H](CCC(=O)O)CC(=O)O)NC(=O)[C@@H]1CNCC[C@H]1NC(=O)C[C@@H](NC(=O)C[C@H](Cc1c[nH]c2ccccc12)NC(=O)[C@@H]1CCCC[C@H]1N)C(C)C	x	x	n
Cc1cc(C(F)(F)F)n(-c2nc(C(=O)N/N=C/c3ccc(F)cc3)cs2)n1	x	-106	n
Cc1ccccc1N(CC(=O)NC1CCCC1)C(=O)C1(C)CC(=O)N=C2C=CC=CN21 (centres undefined)	x	-116	n
C[C@@]12CCC(=O)C=C1CC[C@@H]1[C@@H]2[C@H](O)C[C@]2(C)[C@@H]1CC[C@]2(O)C(=O)CO	n	x	n
COc1ccc(NC(=O)Cn2nnc(-c3ccccc3NS(=O)(=O)c3ccccc3)n2)cc1	x	n	n
COc1ccc(C(=O)N2CCC3(CCN(C(=O)Nc4ccccc4)CC3)CC2)cc1	n	x	n
Cc1cccnc1NC(=O)c1ccccc1NC(=O)C(C)(C)C	x	n	n
OB(O)c1cc2ccccc2s1	n	x	n
CN(C)c1ccc(N2CN=C3SCC(=O)N3C2)cc1	16µM	n	n
Cn1cc(SCC(=O)N2CCOCC2)c2ccccc21	n	-108	n
Cc1ccccc1-c1ccc2ncnc(NCCN3CCOCC3)c2c1	n	x	x
COCCCNC(=O)CN(c1cc(Cl)cc(Cl)c1)S(C)(=O)=O	x	-100	n
SMILES	15-hLO-2 inh	PNC inhibitor	12-hLO inh
C=NC(C(=O)NC1C(=O)N2C1SC(C)(C)C2C(=O)O)c1ccccc1 (centres undefined)	n	x	n
OC[C@H]1NC[C@@H](O)[C@@H](O)[C@H]1O	n	x	n
Cc1ccc(N2CCN(C(=O)c3ccccc3)CC2)c(C)c1	n	n	n
O=C(CCCCn1c(=O)[nH]c2ccsc2c1=O)NCc1ccc2c(c1)OCO2	n	n	n
CN(CC[C@@H](Oc1ccc(-c2ccccc2)cc1)c1ccc(F)cc1)CC(=O)O	n	x	n
Cc1ccccc1N(CC(=O)NCC1CCCO1)C(=O)C1(C)CC(=O)N=C2C=CC=CN21 (centres undefined)	n	u	n
O=C(NCc1ccc(Cl)cc1)c1cccc(NC(=O)c2ccccc2)c1	x	-100	n
COc1cc2oc(=O)cc(-c3ccc(-c4ccc(NC(C)=O)cc4)cc3)c2c(OC)c1OC	n[0.0915 µM]	x	n[0.00818 µM]
C=CCn1c(=NC(=O)c2ccc(S(=O)(=O)N3CCc4ccccc4C3)cc2)sc2cc(S(N)(=O)=O)ccc21	x	n	n
CS(=O)(=O)N(CC(=O)Nc1ccc2c(c1)OCO2)c1ccc2c(c1)OCO2	n	n	n
Cc1ccc(C)c(NC(=O)CN(C)C(=O)[C@@H](NC(=O)c2ccc(C(C)(C)C)cc2)C(C)C)c1	x	-98	n
CN(C)C(=O)CN(c1ccc2c(c1)OCO2)S(C)(=O)=O	n	-106	n
N#C/C(=C/c1ccc(N2CCCCCC2)o1)c1ccc(Cl)cc1	7.9µM	n	u
CC1(C)Cc2c(c(N3CCOCC3)nc3snc(Br)c23)CO1	n	-84	n
CCCCCCc1c(O)c2ccccc2[nH]c1=O	n[11.4 µM]	u	n
Cc1ccc(NC(=S)c2nc3ccccc3[nH]2)c(C)c1	x	n	n
COc1ccc(CCN2C(=NC(=O)CC(C)C)SC3CS(=O)(=O)CC32)cc1 (centres undefined)	n	u	n
CC1=NN=C(c2ccccc2)C(c2c[nH]c3ccccc23)N1O (centres undefined)	x	-114	n
CCOc1cccc(CNc2ccc(O)cc2)c1OCc1ccccc1Cl	x	n	u
CC(=O)OCC(=O)[C@@]12OC(C)(C)O[C@@H]1C[C@H]1[C@H]3C[C@H](F)C4=CC(=O)C=C[C@@]4(C)[C@]3(F)[C@H](O)C[C@@]12C	n	x	n
ClCCCl	n	x	n
NC(=O)C1c2ccccc2CSc2ccccc21 (centres undefined)	n	n	n
Cn1cccc1C(C(=O)NC1CCCCC1)N(C(=O)Cc1cccs1)C1CC1 (centres undefined)	n	n	n
Cc1cccc(S(=O)(=O)C(C#N)c2nc3ccccc3nc2N2CC(C)OC(C)C2)c1 (centres undefined)	u	u	n
O[C@@H](COc1ccc(Cl)cc1Cl)CN1CCCC1	n[11.4 µM]	x	n[11.4 µM]
SMILES	15-hLO-2 inh	PNC inhibitor	12-hLO inh
CSCC[C@H](C=O)NC(=O)[C@H](CC(C)C)NC(=O)[C@H](CC(C)C)NC(C)=O	n	x	n
NCCC[C@@H](CC(=O)N[C@@H]1CCCC[C@H]1C(=O)N[C@H](CC(=O)N[C@@H](CCC(=O)O)CC(=O)O)Cc1ccccc1)NC(=O)C[C@H](Cc1ccccc1)NC(=O)[C@@H]1CCCC[C@H]1N	x	x	n
COc1ccc2cc3cc(C(=O)Nc4ccc5c(c4)OCCO5)oc3nc2c1	n	n	n
O=C(ON=C1CCN(S(=O)(=O)c2ccccc2)CC1)c1ccc(F)cc1	x	-100	n
Brc1cc(Oc2cc(Br)c(Br)c(Br)c2Br)c(Br)c(Br)c1Br	n	x	n
N=c1ccn2c(n1)O[C@H]1[C@@H](OP(=O)(O)O)[C@H](CO)O[C@H]12	n[11.4 µM]	x	n[11.4 µM]
Cc1cc(=Nc2ccc3c(c2)c(N)cc(C)[n+]3C)nc(N)n1C	n[11.4 µM]	x	n[11.4 µM]
CCc1nnc(NC(=O)C2COc3ccccc3O2)s1 (centres undefined)	n	-80	n
O=c1cc(O)c2c(=O)n(C3CCCCC3)c3ccccc3c2o1	n	n	n
Nc1nc(SCc2ccccc2Cl)cc(C(=O)O)n1	n[11.4 µM]	x	n[11.4 µM]
Cc1ccc2[nH]c3c(c2c1)CCCC3C(N)=O (centres undefined)	x	n	n
O=C(c1cc(C(F)(F)F)cc(C(F)(F)F)c1)N1CCC2(CC1)CN(c1ccccn1)C2	n	x	n
CCC/C=C(\CCC)C(NC(=O)c1ccccc1)c1ccc(C(=O)OC)cc1 (centres undefined)	n	x	n
CCCCc1nc2c(c3c1C[C@H](C)OC3)CN(C(=O)c1cccnc1)CC2	x	x	n[11.4 µM]
COC(=O)c1c(NC(=O)c2ccccc2N(C)S(=O)(=O)c2ccccc2)sc2c1CCCC2	x	-107.8	n
COc1ccc(Cn2c(SCc3cc(C)ccc3C)nc3cc(OC)c(OC)cc3c2=N)cc1	n	-114	n
